Assay in all cases: protein-binding microarray (PBM); PBM: ~300 nM protein, 6 mM HEPES pH 7.8, 80 mM KCl, 0.5 mM EDTA, 0.5 mM EGTA, 6% glycerol, 35 ng/ul poly-dIdC, 1% milk, 1 h, room temperature; Ap Aiptasia and Nv Nematostella (sea anemones) / Co Capsaspora / Aq Amphimedon (sponge) / Dm Drosophila / Hu human; RHD is the Rel homology domain; high values mean tight binding
Details in all cases: dsDNA, one strand shown

In one test the target is T1, GST-Ap-NF-kB RHD (Exaiptasia pallida (Aiptasia), UniProt A0A913YAJ5 2-422).
T1 sequence: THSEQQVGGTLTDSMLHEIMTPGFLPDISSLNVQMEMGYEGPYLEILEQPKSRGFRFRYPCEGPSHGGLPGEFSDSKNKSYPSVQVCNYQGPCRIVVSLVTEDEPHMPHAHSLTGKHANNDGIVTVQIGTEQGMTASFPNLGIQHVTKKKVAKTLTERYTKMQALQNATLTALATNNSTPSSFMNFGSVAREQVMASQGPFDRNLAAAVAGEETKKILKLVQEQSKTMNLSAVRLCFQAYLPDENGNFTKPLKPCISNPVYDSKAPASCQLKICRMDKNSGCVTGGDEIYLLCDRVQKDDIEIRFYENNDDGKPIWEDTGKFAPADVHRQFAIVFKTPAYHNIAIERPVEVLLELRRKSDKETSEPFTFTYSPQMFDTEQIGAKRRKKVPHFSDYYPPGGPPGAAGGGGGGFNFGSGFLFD

Test [1] concerns the target T2, GST-Nv-NF-kB (Cys allele) (Nematostella vectensis, UniProt E5G601 2-411).
T2 sequence: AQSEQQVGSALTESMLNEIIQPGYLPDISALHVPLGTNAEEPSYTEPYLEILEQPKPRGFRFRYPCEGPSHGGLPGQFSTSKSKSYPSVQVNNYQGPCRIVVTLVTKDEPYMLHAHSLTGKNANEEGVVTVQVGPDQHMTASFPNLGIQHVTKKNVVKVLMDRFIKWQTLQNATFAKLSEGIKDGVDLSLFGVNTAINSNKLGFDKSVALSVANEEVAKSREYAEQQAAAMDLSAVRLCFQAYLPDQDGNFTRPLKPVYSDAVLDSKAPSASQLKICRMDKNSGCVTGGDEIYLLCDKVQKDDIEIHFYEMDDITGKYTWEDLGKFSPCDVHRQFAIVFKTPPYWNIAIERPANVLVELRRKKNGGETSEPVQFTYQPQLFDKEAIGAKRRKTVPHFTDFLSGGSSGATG

The target in test [2] is T3, GST-Nv-NF-kB (Ser allele) (Nematostella vectensis, UniProt A7UNT2 2-411).
T3 sequence: T2 sequence with Q21R, C66S, S207N, E215Q, V217A, E225K, A268E, D399E

Another test addresses T4, GST-Co-NF-kB (Capsaspora owczarzaki, UniProt F1ARL5 200-546).
T4 sequence: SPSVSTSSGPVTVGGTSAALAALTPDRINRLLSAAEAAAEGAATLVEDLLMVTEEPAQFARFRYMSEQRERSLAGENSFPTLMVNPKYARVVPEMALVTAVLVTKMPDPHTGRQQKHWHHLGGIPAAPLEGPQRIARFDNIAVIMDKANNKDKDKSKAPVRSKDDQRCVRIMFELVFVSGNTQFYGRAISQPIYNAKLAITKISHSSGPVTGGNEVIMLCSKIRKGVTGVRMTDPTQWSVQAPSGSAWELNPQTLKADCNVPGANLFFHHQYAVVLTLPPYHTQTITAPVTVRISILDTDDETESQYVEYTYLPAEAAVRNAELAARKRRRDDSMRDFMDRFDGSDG

The next test concerns the target T5, GST-Dm-Relish (Drosophila melanogaster, UniProt Q94527 99-473).
T5 sequence: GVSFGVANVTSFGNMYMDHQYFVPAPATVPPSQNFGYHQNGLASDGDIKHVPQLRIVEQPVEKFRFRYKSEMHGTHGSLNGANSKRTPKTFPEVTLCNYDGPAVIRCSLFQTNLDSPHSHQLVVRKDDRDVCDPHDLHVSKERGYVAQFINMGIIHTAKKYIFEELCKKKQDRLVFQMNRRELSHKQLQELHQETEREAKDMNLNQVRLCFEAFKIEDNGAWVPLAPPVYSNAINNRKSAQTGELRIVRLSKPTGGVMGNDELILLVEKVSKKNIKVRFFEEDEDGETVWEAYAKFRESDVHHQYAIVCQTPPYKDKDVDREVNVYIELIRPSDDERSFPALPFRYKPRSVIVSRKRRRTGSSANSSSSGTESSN

The target of a further test is T6, GST-Aq-NF-kB (Amphimedon queenslandica, UniProt A9Y5G7 2-389).
T6 sequence: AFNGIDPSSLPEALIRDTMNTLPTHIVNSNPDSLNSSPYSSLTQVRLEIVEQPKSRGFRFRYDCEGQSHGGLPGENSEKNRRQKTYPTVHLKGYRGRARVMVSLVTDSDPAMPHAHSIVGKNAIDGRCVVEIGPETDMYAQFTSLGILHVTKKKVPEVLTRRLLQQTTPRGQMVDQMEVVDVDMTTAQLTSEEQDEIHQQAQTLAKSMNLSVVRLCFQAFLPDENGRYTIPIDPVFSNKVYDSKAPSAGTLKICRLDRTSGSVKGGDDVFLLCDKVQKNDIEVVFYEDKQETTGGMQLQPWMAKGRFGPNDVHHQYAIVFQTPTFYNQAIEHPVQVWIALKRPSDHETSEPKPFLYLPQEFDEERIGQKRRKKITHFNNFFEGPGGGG

The target in another test is GST-Hu-p50 (Homo sapiens, UniProt P19838 7-356).

Where a chain is given by its changes, count along the chain named.

Chain of GST-Hu-p50 (P19838 7-356): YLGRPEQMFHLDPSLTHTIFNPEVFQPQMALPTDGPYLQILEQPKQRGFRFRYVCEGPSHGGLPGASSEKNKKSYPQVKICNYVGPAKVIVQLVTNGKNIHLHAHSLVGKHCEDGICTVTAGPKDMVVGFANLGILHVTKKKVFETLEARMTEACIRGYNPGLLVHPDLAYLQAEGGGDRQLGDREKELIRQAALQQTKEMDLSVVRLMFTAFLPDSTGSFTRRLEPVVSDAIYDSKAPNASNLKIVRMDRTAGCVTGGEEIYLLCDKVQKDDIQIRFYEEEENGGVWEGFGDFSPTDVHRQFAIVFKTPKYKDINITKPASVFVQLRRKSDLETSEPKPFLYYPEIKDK

Take “CCGATTAACATCAGGGGGAATACTGATGTTAATCGGGTCTTGATTCGCTTGACGCTGCTG”: the binding signal stood at 8.15 z-score with GST-Ap-NF-kB RHD; 8.32 z-score in test [1]; 8.65 z-score in test [2]; 9.18 z-score with GST-Co-NF-kB; 7.69 z-score in the test with GST-Dm-Relish; 6.87 z-score with GST-Aq-NF-kB. The binding signal in the test with GST-Hu-p50 was 6.83 z-score.
In the case of “CCGATTAACATCAAAGTATCCCCTGATGTTAATCGGGTCTTGATTCGCTTGACGCTGCTG”, the binding signal with GST-Ap-NF-kB RHD amounted to 6.1 z-score; in test [1], 5.64 z-score; in test [2], 7.21 z-score; with GST-Co-NF-kB, 5.48 z-score; with GST-Dm-Relish it was 3.47 z-score; in the test with GST-Aq-NF-kB it was 4.4 z-score. Moreover, the binding signal with GST-Hu-p50 came to 4.64 z-score.
Turning to “CCGATTAACATCAAGAGATTCCCTGATGTTAATCGGGTCTTGATTCGCTTGACGCTGCTG”, the binding signal in the test with GST-Ap-NF-kB RHD was 3.17 z-score; in test [1] it was 3.88 z-score; in test [2], 3.73 z-score; with GST-Co-NF-kB it was 2.46 z-score; with GST-Dm-Relish it was 2.38 z-score; with GST-Aq-NF-kB, 4.06 z-score. Moreover, the binding signal with GST-Hu-p50 came out at 2.78 z-score.
Consider “CCGATTAACATCAGGGGATTTTATGATGTTAATCGGGTCTTGATTCGCTTGACGCTGCTG”, for which the binding signal was 10.4 z-score with GST-Ap-NF-kB RHD; 11.7 z-score in test [1]; 12.7 z-score in test [2]; 4.81 z-score with GST-Co-NF-kB; 9.55 z-score with GST-Dm-Relish; 8.66 z-score with GST-Aq-NF-kB. Also, in the test with GST-Hu-p50, the binding signal was determined as 8.09 z-score.
As for “CCGATTAACATCAAGGGGATTCCTGATGTTAATCGGGTCTTGATTCGCTTGACGCTGCTG”, the binding signal with GST-Ap-NF-kB RHD worked out at 10.4 z-score; in test [1] it was 10.4 z-score; in test [2] it was 9.96 z-score; in the test with GST-Co-NF-kB, 2.68 z-score; with GST-Dm-Relish, 9.9 z-score; with GST-Aq-NF-kB it was 7.84 z-score. In the test with GST-Hu-p50, the binding signal was found to be 7.29 z-score.
Take “CCGATTAACATCACACAATCCCCTGATGTTAATCGGGTCTTGATTCGCTTGACGCTGCTG”: the binding signal in the test with GST-Ap-NF-kB RHD amounted to 6.64 z-score; in test [1] it was 6.65 z-score; in test [2] it was 8.71 z-score; with GST-Co-NF-kB it was 2.94 z-score; in the test with GST-Dm-Relish, 3.98 z-score; in the test with GST-Aq-NF-kB it was 4.86 z-score. Moreover, in the test with GST-Hu-p50, the binding signal was 5.87 z-score.
Regarding “CCGATTAACATCAGGGGAAACCATGATGTTAATCGGGTCTTGATTCGCTTGACGCTGCTG”, the binding signal in the test with GST-Ap-NF-kB RHD turned out to be 6.6 z-score; in test [1] it was 7.42 z-score; in test [2] it was 10.1 z-score; with GST-Co-NF-kB, 8.24 z-score; in the test with GST-Dm-Relish it was 6.18 z-score; with GST-Aq-NF-kB, 5.84 z-score. Besides, the binding signal in the test with GST-Hu-p50 was determined as 5.64 z-score.
On to “CCGATTAACATCACGGGGATTCCTGATGTTAATCGGGTCTTGATTCGCTTGACGCTGCTG”, for which the binding signal was 9.77 z-score with GST-Ap-NF-kB RHD; 9.58 z-score in test [1]; 8.87 z-score in test [2]; 4.28 z-score with GST-Co-NF-kB; 10.6 z-score with GST-Dm-Relish; 7.41 z-score with GST-Aq-NF-kB. The same sequence showed a binding signal in the test with GST-Hu-p50 of 6.46 z-score.
Turning to “CCGATTAACATCAGGGAAACATATGATGTTAATCGGGTCTTGATTCGCTTGACGCTGCTG”, the binding signal with GST-Ap-NF-kB RHD was 2.23 z-score; in test [1], 3.74 z-score; in test [2] it was 4.15 z-score; with GST-Co-NF-kB it was 5.27 z-score; with GST-Dm-Relish, 1.07 z-score; with GST-Aq-NF-kB, 4.73 z-score. The same sequence gave a binding signal in the test with GST-Hu-p50 of 1.78 z-score.
As for “CCGATTAACATCAGAGTATTCCCTGATGTTAATCGGGTCTTGATTCGCTTGACGCTGCTG”, the binding signal with GST-Ap-NF-kB RHD worked out at 3.08 z-score; in test [1], 2.98 z-score; in test [2] it was 3.2 z-score; with GST-Co-NF-kB, 2.71 z-score; in the test with GST-Dm-Relish it was 2.22 z-score; with GST-Aq-NF-kB, 3.06 z-score. Further, in the test with GST-Hu-p50, the binding signal is 1.6 z-score.
As for “CCGATTAACATCAAAACATTCCCTGATGTTAATCGGGTCTTGATTCGCTTGACGCTGCTG”, the binding signal with GST-Ap-NF-kB RHD was found to be 3.1 z-score; in test [1] it was 5.46 z-score; in test [2], 4.94 z-score; with GST-Co-NF-kB it was 4.18 z-score; in the test with GST-Dm-Relish it was 3.87 z-score; with GST-Aq-NF-kB, 6.04 z-score. This sequence had a binding signal in the test with GST-Hu-p50 of 3.88 z-score.
With “CCGATTAACATCAGGACTCCCCATGATGTTAATCGGGTCTTGATTCGCTTGACGCTGCTG”, the binding signal with GST-Ap-NF-kB RHD worked out at 5.91 z-score; in test [1], 3.31 z-score; in test [2], 3.6 z-score; in the test with GST-Co-NF-kB it was 3.44 z-score; with GST-Dm-Relish, 6.5 z-score; with GST-Aq-NF-kB, 4.12 z-score. Further, the binding signal with GST-Hu-p50 came to 2.97 z-score.
For “CCGATTAACATCAAGGGGACTTCTGATGTTAATCGGGTCTTGATTCGCTTGACGCTGCTG”, the binding signal is 7.92 z-score in the test with GST-Ap-NF-kB RHD; 7.59 z-score in test [1]; 7.54 z-score in test [2]; 2.41 z-score with GST-Co-NF-kB; 7.45 z-score with GST-Dm-Relish; 6.14 z-score with GST-Aq-NF-kB. In the test with GST-Hu-p50, the binding signal stood at 6.74 z-score.

The values are drawn from publication PMC5700166.
